# PubChem BioAssay (NCI)
# About 83,000 compounds went through this panel and 20% of them were active in at least one assay; those are over-represented in the sample as a whole.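 For each line, cells grew in 96-well plates with the test compound present at a single concentration for 48 hours.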 Activity calls are given as the source filed them. The calls were made as follows: active = growth percent below 10; inactive = the rest.
# Tested on: SR leukemia
# Assay: NCI-60 one-dose screen, 48 h (100 = growth as untreated, 0 = no growth, -100 = all killed)
# Conditions: 10 µM unless noted
row,Structure (SMILES),growth
1,Cc1[nH]c2ccc(F)cc2c1CCNC(=O)C1CCN(C(=O)c2ccccc2)C1 (stereo not drawn),96.3% [25 µM] (inactive)
2,Cc1ccc(-c2cc3nc(-c4ccccc4)nc(C(Cl)Cl)n3n2)cc1,71.2% (inactive)
3,CC(C)(C)n1cc(-c2ccnc(NCCCNS(=O)(=O)c3ccc(F)cc3)c2)c(-c2cccc(O)c2)n1,13.8% (inactive)
4,N=C(N)c1ccc(-c2ccc(-c3cncc4ccccc34)s2)cc1F,-3.96% (active)
5,c1cc(C2=N[C@@H]3c4ccccc4C[C@@H]3O2)nc(C2=N[C@@H]3c4ccccc4C[C@@H]3O2)c1,101% (inactive)
6,c1ccc(-c2nc(N3CCNCC3)c3nc(-c4ccccc4)oc3n2)cc1,0.501% (active)
7,COc1ccc(-c2ccc(-c3ccc(-c4ccc(C(=N)N)cc4)s3)s2)cc1OC,6.75% (active)
8,C=C1CCC2C(C)(CO)C(O)CCC2(C)C1C/C=C1/C(=O)OCC1Oc1ccccc1C (stereo not drawn),50.7% (inactive)
